# Dicer inh: blocks human Dicer maturation of pre-miR-21; Q9UPY3; cat-ELCCA pre-miR-21 Dicer processing, chemiluminescence; hits give high values; z-score at 25 µM; 47,000 tested, 6% active; AID 1347074; in the data active = z-score above about 3, passing the limit was not always enough;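 also: plate controls were vehicle for no effect and no enzyme for full effect; higher signal means more uncleaved substrate so more Dicer inhibition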
# * hit, by the source's call. Shown is part of a subset that was picked to be rich in hits.
SMILES,Dicer inh
CC(OC(=O)c1cccc(N2C(=O)C3CC=CC(C)C3C2=O)c1)C(=O)c1ccccc1 (configuration not stated),0.91
Cn1c(=O)c2c(O)c([N+](=O)[O-])c(=O)n(-c3ccccc3)c2n(C)c1=O,-2.2
O=C(CC1(O)C(=O)N(Cc2ccccc2)c2ccc(Br)cc21)c1cccnc1 (configuration not stated),2.6
COCCn1c(-c2ccccc2)nc(=S)c2c1CC(C)(C)OC2,-0.39
Cc1ccc(-c2nc(NC(=O)c3ccccc3)sc2C)cc1Cl,0.94
Cc1cc(C)cc(OC(=O)c2ccc(Cl)c(Cl)c2)c1,1.5
COc1ccc2nc(NC(=O)Oc3ccccc3)sc2c1,0.96
CN1CCN(CCCN2c3ccccc3Sc3ccc(S(=O)(=O)N(C)C)cc32)CC1,6*
O=C(NC(=O)c1ccc(C(F)(F)F)cc1)NN1CCCCCC1,-2.5
CC(=O)/C(=C\N=S(C)(=O)c1ccc(Cl)cc1)S(=O)(=O)c1ccc(Cl)cc1 (configuration not stated),-1.4
Cc1nnc(N2C(=O)c3oc4ccccc4c(=O)c3C2c2ccc(C(C)C)cc2)s1 (configuration not stated),-1.6
COC(=O)c1c(C)[nH]c(C)c1/C=N/N=C/c1c(C)[nH]c(C)c1C(=O)OC,0.95
O=C(COc1ccc2ccccc2c1)OCC(=O)c1ccccc1,0.85
CCOC(=O)N1CCN(S(=O)(=O)c2c(C)cc(C)cc2C)CC1,1.2
CCCCNC(=O)c1cc2cccc([N+](=O)[O-])c2[nH]1,1.1
CCOC(=O)/C(C#N)=C1\CCc2ccccc21,-0.04
COc1ccc(N=Nc2c(O)ccc3ccccc23)cc1,3.4*
CS/C(=C(/C#N)S(=O)(=O)C(C)C)N1CCOCC1,-1.3
CCOC(=O)c1sc(N2C(=O)c3oc4ccccc4c(=O)c3C2c2cccc(O)c2)nc1C (configuration not stated),-0.38
COc1ccc(N2CCN(CC(O)COC3C4(C)CCC(C4)C3(C)C)CC2)cc1 (configuration not stated),2.1
CCOC(=O)c1oc2ccccc2c1CO,-0.55
Cc1noc(N2C(=O)C3C4C=CC(C4)C3C2=O)c1C (configuration not stated),-0.05
Nc1nc(-c2ccccc2)cn1Nc1ccccc1,-2.7
OC(COC1=NCNc2cc(Cl)ccc21)c1ccc2c(c1)OCCCO2 (configuration not stated),-1.5
CC(C)N1C(=O)C2ON(c3ccc(Cl)cc3)C(c3ccc(N(C)C)cc3)C2C1=O (configuration not stated),1
SMILES,Dicer inh
CCOC(=O)COc1ccc2c(=O)c(Oc3ccc(C(C)(C)C)cc3)coc2c1,-0.02
CCOc1nc2c(c(-c3ccc(OC)cc3)c1C#N)Cc1ccccc1-2,-1.6
Cc1cccc(C)c1NC(=O)c1cnc(Sc2ccccc2)cc1C(F)(F)F,-1.1
O=S(=O)(c1ccc2c(c1)Cc1cc(S(=O)(=O)N3CCCCC3)ccc1-2)N1CCCCC1,-0.07
C=CCn1cnnc1C(CCC(C)C)CC(C)(C)O (configuration not stated),3.8*
O=C(Nc1ccc(Br)cc1)c1cc2n(n1)C(C(F)(F)F)CC(c1cccs1)N2 (configuration not stated),0.96
CCOC(=O)C1=NOC2C(=O)N(c3ccc(OC)cc3)C(=O)C12 (configuration not stated),-0.1
Cn1nc(C(F)(F)F)c(-c2cccc(C(F)(F)F)c2)c1NC(=O)C(C)(C)C,-0.67
COC(=O)Cn1cc(C(=O)c2ccccc2)c2ccccc21,3.6*
Fc1ccc(NCc2ccc3c(c2)OCO3)cc1,323
O=C1CC(c2ccccc2)Oc2cc(Cl)ccc21 (configuration not stated),-1.6
O=C(Nc1ccccc1F)c1cc2n(n1)C(C(F)(F)F)CC(c1ccco1)N2 (configuration not stated),-0.64
CC(=O)Oc1ccc(N2C(=O)c3cccnc3C2=O)cc1,3.1*
CCOc1ccc(-c2nc3n(n2)C(c2ccc(OC)cc2)C2=C(CC(C)(C)CC2=O)N3)cc1 (configuration not stated),1.4
Cc1cc(Cc2ccc(N)c(C)c2)ccc1N,1.1
CN(C)c1scc(-c2ccc(Cl)cc2)c1C#N,-1.1
O=C(O)c1cc([N+](=O)[O-])ccc1Sc1ccc([N+](=O)[O-])cc1C(=O)O,-0.05
CCOC(=O)c1cc(CC)sc1NC(=O)CSc1ccc(Cl)cc1,-1.1
Cc1ccc2c(c1)c1c(n2CC(O)CNCc2ccco2)CCCC1 (configuration not stated),5*
CC(=O)c1cc(Cl)cc(Cl)c1OC(=O)c1ccc([N+](=O)[O-])cc1,-0.24
Clc1ccc2c(c1)N=C(N1CCNCC1)c1ccccc1N2,4*
Fc1ccc(Oc2cc(C(F)(F)F)nc3c(Br)cccc23)c(Cl)c1,-0.83
Oc1ccccc1-c1nc(/C=C/c2ccc(Cl)cc2)no1,6.7*
COc1ccc(S(=O)(=O)Nc2cc(Cl)c3oc(=O)sc3c2)cc1,8.9*
CN1C(=O)c2cccc3c(S(=O)(=O)NCC(=O)O)ccc1c23,3.1*
SMILES,Dicer inh
CCSc1nnc(NC(=O)c2ccncc2)s1,2
CO[C@@H]1O[C@H](COC(C)=O)[C@@H](OC(C)=O)[C@H](OC(C)=O)[C@H]1OC(C)=O,-0.45
CCOC(=O)c1cnn(-c2ccc(NS(=O)(=O)c3cc(C(F)(F)F)cc(C(F)(F)F)c3)cc2)c1C(F)(F)F,1.7
O=C(O)CSCC(=O)NCc1csc2ccccc12,4.3*
Cc1ccsc1/C=C/c1ccnc(SCC(=O)Nc2ccc(C(C)C)cc2)n1,-0.39
Cc1ccc(S(=O)(=O)NC(C)c2ccccc2)cc1-c1nnc2c3ccccc3c(C)nn12 (configuration not stated),0.34
CN1CCN2c3ccccc3Cc3ccccc3C2C1 (configuration not stated),-0.38
COc1oc(-c2ccc(C)cc2)nc1C(F)(F)F,4.3*
CCc1ccc(C2C(C#N)=C(N)Oc3n[nH]c(-c4ccccc4)c32)cc1 (configuration not stated),-3.7
Cc1cccc(NC(=O)c2ccc(Cl)cc2N)n1,-0.18
CC1(C(=O)O)Cc2ccccc2C(=O)O1 (configuration not stated),3.9*
Cc1nnc(N2C(=O)C(O)=C(C(=O)c3cccs3)C2c2ccc(F)cc2)s1 (configuration not stated),3.8*
CC(C)c1nnc(NC(=O)CSc2nnc3c(n2)[nH]c2ccccc23)s1,0.41
COc1ccc(S(=O)(=O)Nc2cccnc2)c(C)c1C,1.1
Cc1nn(C(=O)c2ccc(Cl)cc2)c(C)c1Sc1ncccn1,0.15
O=C(NNC(=O)C(F)(F)Sc1ccccc1)c1ccsc1,-0.09
CCOc1ccc(/C(O)=C2\C(=O)C(=O)N(c3nnc(C)s3)C2c2ccc(C(C)C)cc2)cc1 (configuration not stated),1.7
CC1(C)CC(=O)C2=C(C1)c1c(ccc3ccccc13)NC2c1ccc(O)cc1 (configuration not stated),1
CC1(C)NC(=O)N(CC(O)COc2ccc(Br)cc2)C1=O (configuration not stated),3.1*
CC(=O)Nc1ccc(OC(F)(F)F)cc1[N+](=O)[O-],-0.95
CN(NC(=O)NC(=O)c1c(Cl)cccc1Cl)c1ccccc1[N+](=O)[O-],0.34

# Screens deposited in PubChem by Center for Chemical Genomics, University of Michigan.
